An excerpt weighted towards active compounds, which were near 12% of everything screened.
G9a inh = qHTS Assay for Inhibitors of Histone Lysine Methyltransferase G9a | Histone-lysine N-methyltransferase EHMT2 (Homo sapiens), Q96KQ7 | G9a H3K9 monomethylation, AlphaScreen, 2 h | Potency, µM (highest dose often 102 µM), hits mostly inhibitors | 350,000 compounds, 8.8% hits; further: nearly all actives have a fitted effect of over 75% in size
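Enzyme 20 nM + cpd, 15 min RT; add b-H3K9 pep 500 nM / SAM 20 uM; 2 h RT; anti-H3K9me1 Ab 0.5 ug/mL + SA donor / anti-rabbit acceptor beads 20 ug/mL each, 10 min; AlphaScreen read.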
BAZ2B block = qHTS Assay for Inhibitors of BAZ2B | Bromodomain adjacent to zinc finger domain protein 2B (Homo sapiens), Q9UIF8 | AlphaScreen BAZ2B-H3K14Ac peptide displacement | Potency, µM (titrated, usually from 114 µM), most hits filed as inhibitors | 360,000 compounds, 4.4% hits; further: nearly all actives have a fitted effect of over 60% in size
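Complex of BAZ2B and biotin-H3K14Ac (50 nM apiece) forms over 30 min at RT, then faces library compounds up to 110 uM for another 30 min; AlphaScreen beads added, 20 min dark incubation, luminescence read.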
JMJD2A Tudor = qHTS Assay for Inhibitors of JMJD2A-Tudor Domain; Potency, µM (top dose mostly 114 µM), actives largely listed as inhibitors; 390,000 compounds, 4.4% hits; AlphaScreen JMJD2A-Tudor / H3K4me3 peptide binding; further: nearly all actives have a fitted effect of over 50% in size
HP1b binding inh = HTS for Inhibitors of HP1-beta Chromodomain Interactions with Methylated Histone Tails; Chromobox protein homolog 1 (Homo sapiens), P83916; AlphaScreen HP1-beta / biotin-H3K9me3 peptide binding; Potency, µM (titrated, usually from 114 µM), hits mostly inhibitors; 390,000 compounds, 0.56% hits; further: nearly all actives have a fitted effect of over 70% in size
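HP1-beta protein (50 nM final) preincubated 30 min at room temperature with biotinylated H3(1-18)K9me3 peptide (50 nM) in PBS pH 7.4, 0.01% Tween-20, then compound added for 30 min. AlphaScreen streptavidin donor/nickel chelate acceptor beads (10 ug/mL final), 30 min dark, luminescence read.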
PI5P4K alpha inh = qHTS for Inhibitors of phosphatidylinositol 5-phosphate 4-kinase (PI5P4K); max response, %; 330,000 compounds, 1.2% hits; AID 652105, 2013; PI5P4Kalpha enzyme, ADP-Glo luminescence, 60 min; stronger effect = lower value; active means max response of -50% or lower; inconclusive means between -30% and -50%; inactive means -30% or higher; further: value at the top dose of about 77 µM
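Human PI5P4Kalpha with substrate in 0.038 M HEPES pH 7.4, 0.28 mM EGTA, 0.1% CHAPS, 5% DMSO; reaction started with 5 microM ATP (final), 60 min at room temperature. ADP formed read by ADP-Glo luminescence.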
PLK1 PBD inh = qHTS for Inhibitors of PLK1-PDB (polo-like kinase 1 - polo-box domain): Primary Screen; Potency, µM, usual class: inhibitors; Plk1 PBD binding of FITC phosphopeptide, fluorescence polarization; AID 720504, 2013; 360,000 compounds, 2.8% hits; Serine/threonine-protein kinase PLK1 (Homo sapiens), P53350; further: series mostly up to about 57 µM; nearly all actives have a fitted effect of over 65% in size
Hits are given with their value; [ ] = remark or other dose. Unless noted, the call rests on the fitted dose curve; in most records, active means well fitted curve in the direction sought with a large enough effect; inconclusive means small, poorly fitted or top-dose-only effect, or another doubt; inactive means no such curve, though single readings can be large; an effect the other way counts as inactive or inconclusive.

How did O=C1c2ccccc2-c2onc3c(Oc4ccccc4)cc(O)c1c23 do in these assays?
G9a inh: inconclusive; BAZ2B block: 35µM

Results for CCn1c(=S)[nH]c2sc3c(c2c1=O)CCCC3 ?
BAZ2B block: inactive; JMJD2A Tudor: inactive; HP1b binding inh: inactive; PI5P4K alpha inh: inactive; PLK1 PBD inh: inactive

How did CCOc1ccc(C2/C(=C(\O)c3ccc4c(c3)OCCO4)C(=O)C(=O)N2Cc2cccnc2)cc1OCC (stereo not drawn) do in these assays?
BAZ2B block: 50µM; JMJD2A Tudor: inactive; HP1b binding inh: inactive; PI5P4K alpha inh: inactive; PLK1 PBD inh: inactive

Results for COc1ccc(-n2ncc(C(=O)NCCN3CCOCC3)c2C2CCN(C(=O)OC(C)(C)C)CC2)cc1 ?
G9a inh: inactive; BAZ2B block: inactive; JMJD2A Tudor: inactive; HP1b binding inh: inactive

How did CC(C)OCCCNC(=S)Nc1ccc(S(N)(=O)=O)cc1 do in these assays?
G9a inh: 10µM; BAZ2B block: inactive; JMJD2A Tudor: 89µM; HP1b binding inh: 32µM; PI5P4K alpha inh: inactive; PLK1 PBD inh: 6µM

What do the screens show for `C=CCOC(=O)C1=C(C)NC(SCC(=O)N(CC)CC)=C(C#N)C1c1ccccc1` (stereo not drawn)?
G9a inh: inactive[12.7 µM]; BAZ2B block: inactive; JMJD2A Tudor: inactive; HP1b binding inh: inactive; PI5P4K alpha inh: inactive; PLK1 PBD inh: inconclusive

What do the screens show for `C[C@H](NC(=O)[C@@H]1Cc2ccccc2CN1)C(=O)NC1CCCCC1`?
G9a inh: 79.4µM; BAZ2B block: inactive; JMJD2A Tudor: inactive; HP1b binding inh: inactive; PI5P4K alpha inh: inactive; PLK1 PBD inh: inactive

What do the screens show for `COCCN=c1scc(-c2ccco2)n1/N=C/c1ccc(O)c(O)c1O`?
G9a inh: 10µM; BAZ2B block: 7.94µM; JMJD2A Tudor: 31.6µM; HP1b binding inh: 7.94µM; PI5P4K alpha inh: -85.3; PLK1 PBD inh: 6.7µM

What do the screens show for `Cn1c(CC(=O)Nc2ccccc2)nnc1SCC(=O)Nc1ccc(N2CCOCC2)cc1`?
G9a inh: inactive; BAZ2B block: inactive; JMJD2A Tudor: inactive; HP1b binding inh: inactive; PI5P4K alpha inh: inactive; PLK1 PBD inh: inactive

Results for Cc1ccc(C(=O)N2CC(=O)Nc3ccc(F)cc3C2c2ccccc2)cc1 (stereo not drawn) ?
G9a inh: inconclusive; BAZ2B block: inactive; JMJD2A Tudor: inactive; HP1b binding inh: inactive; PI5P4K alpha inh: inactive; PLK1 PBD inh: inactive

Results for C/C(=N\Nc1ccc2nncn2n1)c1ccccn1 ?
G9a inh: inactive; BAZ2B block: 8.91µM; JMJD2A Tudor: 22.4µM; HP1b binding inh: inactive; PI5P4K alpha inh: inactive; PLK1 PBD inh: inactive

What do the screens show for `COc1cc2ccc(=O)oc2c(O)c1OCC=C(C)C`?
G9a inh: 11µM; BAZ2B block: inactive; JMJD2A Tudor: inconclusive; HP1b binding inh: inactive; PLK1 PBD inh: inactive

Results for CCOC(=O)C1CCN(C(=S)NC(=O)c2cccs2)CC1 ?
G9a inh: 39.8µM; BAZ2B block: inactive; JMJD2A Tudor: inactive; HP1b binding inh: inconclusive; PI5P4K alpha inh: inactive; PLK1 PBD inh: inactive

Results for CSc1ccc(C(=S)N2CCN(C)CC2)cc1 ?
G9a inh: inconclusive; BAZ2B block: inactive; JMJD2A Tudor: inactive; HP1b binding inh: inactive; PLK1 PBD inh: 30µM

What do the screens show for `Nc1ccc2nc(SCC(=O)N3CCN(c4ccccc4)CC3)sc2c1`?
G9a inh: 50µM; BAZ2B block: inconclusive; JMJD2A Tudor: inactive; HP1b binding inh: inactive; PI5P4K alpha inh: inactive; PLK1 PBD inh: inactive

Results for O=C(CSc1ccccn1)Nc1ccc2[nH]c(=O)[nH]c2c1 ?
G9a inh: inconclusive; BAZ2B block: inactive; JMJD2A Tudor: inactive; HP1b binding inh: inactive; PI5P4K alpha inh: inactive; PLK1 PBD inh: 27µM

How did Cc1[nH]c(=O)c(C#N)c2c1COC(C)(C)C2 do in these assays?
G9a inh: inactive; BAZ2B block: inactive; JMJD2A Tudor: inactive; HP1b binding inh: inactive; PI5P4K alpha inh: inactive; PLK1 PBD inh: inactive

Results for CCCCOc1ccc(C(=O)NCc2cn3cccc(C)c3n2)cc1 ?
G9a inh: inactive; BAZ2B block: inactive; JMJD2A Tudor: inactive; HP1b binding inh: inactive

Results for Cc1ccccc1N=C1NC(=O)/C(=C/c2cccnc2)S1 ?
G9a inh: inconclusive; BAZ2B block: inactive; JMJD2A Tudor: inactive; HP1b binding inh: inactive; PI5P4K alpha inh: inconclusive; PLK1 PBD inh: inactive

How did Cc1ccc(CSc2nc3ccncc3[nH]2)cc1 do in these assays?
G9a inh: inactive; BAZ2B block: inactive; JMJD2A Tudor: inactive; HP1b binding inh: inactive; PI5P4K alpha inh: inactive; PLK1 PBD inh: inactive

What do the screens show for `CCOc1ccc(N/N=C(/C#N)C(N)=O)cc1`?
G9a inh: inconclusive; BAZ2B block: inactive; JMJD2A Tudor: inactive; HP1b binding inh: inactive; PLK1 PBD inh: inactive

How did COc1ccccc1CCNC(=O)C1CCC(=O)N(Cc2ccccc2OC)C1 (stereo not drawn) do in these assays?
BAZ2B block: inactive; JMJD2A Tudor: inactive; HP1b binding inh: inactive; PI5P4K alpha inh: inactive; PLK1 PBD inh: inactive

Results for CCCC(=O)NC(=S)Nc1ccc(NC(=O)c2cccs2)cc1 ?
G9a inh: 11.2µM; BAZ2B block: inactive; JMJD2A Tudor: inactive; HP1b binding inh: inactive; PI5P4K alpha inh: inactive; PLK1 PBD inh: inactive

How did COc1ccc(NC(=O)CSc2ncccc2C(=O)OC(C)C)cc1OC do in these assays?
G9a inh: inconclusive; BAZ2B block: inconclusive; JMJD2A Tudor: inactive; HP1b binding inh: inactive; PLK1 PBD inh: inactive

What do the screens show for `Nc1ncnc2c1ncn2[C@@H]1O[C@H](CNCc2ccccc2OCc2ccc(Cl)cc2Cl)[C@@H](O)[C@H]1O`?
JMJD2A Tudor: inactive; HP1b binding inh: inactive; PI5P4K alpha inh: inactive; PLK1 PBD inh: inactive

What do the screens show for `Cc1ccc(Nc2nc(-c3ccc(S(=O)(=O)N4CCCC4)cc3)cs2)cc1C`?
G9a inh: 44.7µM; BAZ2B block: inconclusive; JMJD2A Tudor: inconclusive; HP1b binding inh: inactive; PLK1 PBD inh: inactive

What do the screens show for `C[C@H](NC(=O)c1nc[nH]c1C(=O)N1CCNCC1)C(=O)OC(C)(C)C`?
G9a inh: inconclusive; BAZ2B block: 50µM; JMJD2A Tudor: 35µM; HP1b binding inh: inactive; PI5P4K alpha inh: inactive; PLK1 PBD inh: inactive

How did COc1ccccc1CCNC(=O)CCn1c(=O)c2cccn2c2ccc(F)cc21 do in these assays?
G9a inh: inactive; BAZ2B block: inactive; JMJD2A Tudor: inactive; HP1b binding inh: inactive; PI5P4K alpha inh: inactive; PLK1 PBD inh: inactive
